This is an account of results in ChEMBL document CHEMBL1157539, “Thousands of chemical starting points for antimalarial lead identification” (Nature, 2010).

Molecules are shown by their SMILES.

Holding throughout (format): functional
Assay [1] relates to Plasmodium falciparum. As to the kind of experiment: GSK_TCMDC: Inhibition of Plasmodium falciparum 3D7 in whole red blood cells, using parasite LDH activity as an index of growth. Test compounds present at 2uM.
The test system of assay [2] is Plasmodium falciparum. Put plainly: GSK_TCMDC: Inhibition of Plasmodium falciparum Dd2 in whole red blood cells, using parasite LDH activity as an index of growth. Test compounds present at 2uM.
Assay [3] relates to HepG2. As to the kind of experiment: GSK_TCMDC: Percent inhibition of human HepG2 cell line. Test compounds present at 10uM.

Usually Inhibition stands for how much of the control response was suppressed. The low end stands for a weak effect, the high end for a strong effect. `COc1ccc2c(NN=Cc3ccncc3)ccnc2c1`: the Inhibition in assay [1] was 95%; in assay [2] it was 6%; in assay [3], 0%.

Take `CN(C)Cc1ccc(-c2cc3c(-c4ccc(CN(C)C)cc4)ccnc3[nH]2)cc1.O=C(O)C(F)(F)F`: the figures for the Inhibition in assay [1], in assay [2] and in assay [3] were 100%, 96% and 86%, respectively.

As to `Nc1c(Cl)cc(C(O)CNCCCCCOCCCc2ccc(O)c3ncccc23)cc1Cl.O=C(O)/C=C/C(=O)O` (stereo not given), the Inhibition was 90% in assay [1], 12% in assay [2] and 65% in assay [3].

On to `CC1CN(Cc2cccc(C#N)c2)CCN1c1ccc(NC(=O)c2cccs2)cc1.O=C(O)C(F)(F)F` (stereo not given), for which the Inhibition in assay [1] was 94%; in assay [2], 93%; in assay [3], 4%.

Consider `CCOc1ccc(-c2n[nH]c(C(F)(F)F)c2-c2ccccc2OC)c(O)c1`, for which the Inhibition is given as 86% in assay [1], 12% in assay [2] and 22% in assay [3].

Take `FC(F)(F)c1ccc2[nH]c(-c3ccc(-c4ccc(CNCc5ccccc5)cc4)cc3)nc2c1.O=C(O)C(F)(F)F`: the Inhibition amounted to 100% in assay [1], 96% in assay [2] and 22% in assay [3].

As to `Nc1cccc(CNCc2ccc(-c3cccc(-c4nc5cc(F)ccc5[nH]4)c3)cc2)c1.O=C(O)C(F)(F)F`, the Inhibition in assay [1] stood at 100%; in assay [2] it was 94%; in assay [3], 36%.

In the case of `Cl.NC1=NC2(CCCCC2)N(Cc2ccc(Cl)c(Cl)c2)C(N)=N1`, the Inhibition in assay [1] is 86%; in assay [2], 76%; in assay [3] it was 22%.

Take `O=C(Nc1ccc([N+](=O)[O-])cc1)Nc1cc(OCC(F)(F)F)cc(OCC(F)(F)F)c1`: the figures for the Inhibition in assay [1], in assay [2] and in assay [3] were 100%, 100% and 71%, respectively.

Regarding `Nc1c(Cl)cc(C(O)CNCCCCCCOCCc2ccc(O)cc2)cc1Cl.O=C(O)/C=C/C(=O)O` (stereo not given), the Inhibition in assay [1] stood at 97%; in assay [2] it was 97%; in assay [3], 13%.
